# Assay outcomes from PubChem.
# FLuc inh: qHTS Assay for Inhibitors of Firefly Luciferase; purified firefly luciferase, luminescence, 8 min; AID 411, 2009; Potency, µM (top dose mostly 57.1 µM), for inactives: at the highest dose activity change, negative = inhibition, actives largely listed as inhibitors; Luciferin 4-monooxygenase (Photinus pyralis), P08659; actives 2.2% (n = 72,000); also: % is scaled to controls: 0 for no effect and ±100 for the full control effect; nearly all actives have a fitted effect of over 40% in size
#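 Compounds were tested as concentration series (qHTS) against purified P. pyralis luciferase with luciferin and 10 uM ATP in 50 mM imidazole pH 7.2, 50 mM KCl, 7 mM MgCl2, 0.01% Tween 20, 0.05% BSA. Luminescence was read after 8 min at ambient temperature.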
# ALOX15 inhib: qHTS Assay for Inhibitors of 15-hLO (15-human lipoxygenase); Polyunsaturated fatty acid lipoxygenase ALOX15 (Homo sapiens), P16050; purified 15hLO-1, xylenol orange hydroperoxide absorbance; Potency, µM (highest dose often 57.1 µM), for the others: at the top dose activity change, negative = inhibition, most hits filed as inhibitors; actives 1.4% (n = 74,000); also: % is scaled to controls: 0 for no effect and ±100 for the full control effect; nearly all actives have a fitted effect of over 55% in size
#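 40 nM 15hLO-1 + cpd, 15 min RT; start w/ 50 uM AA (final), 6 min RT; stop/detect w/ 200 uM XO + 300 uM Fe(II) in 50 mM H2SO4, 30 min; A573/A405. Buffer 25 mM Hepes pH 7.5, 0.01% Triton X-100. No-enzyme wells as negative control.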
# Bst PK mod: Pyruvate Kinase | purified pyruvate kinase, luminescence ATP production; ribose 5-phosphate activator present at AC10 | Potency, µM | actives 1.2% (n = 51,000) | AID 361, 2006; in the data active = potency below about 11 µM; inconclusive = mostly about 12 µM to 25 µM;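 the screen sought inhibitors and activators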;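 also: scaled between full activation by ribose 5 phosphate and full inhibition by luteolin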
# HEK293 cAMP ctrl: qHTS Assay for Agonists of the Thyroid Stimulating Hormone Receptor: Activators of Intracellular cAMP Concentrations in Parental HEK 293; Potency, µM (titrated, usually from 57.1 µM), inactives show at the highest dose activation, actives largely listed as activators; parental HEK293 CNG cAMP sensor, membrane potential fluorescence; actives 2.5% (n = 73,000); AID 938, 2007; also: % of control where 0% means no effect; nearly all actives have a fitted effect of over 55% in size
#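 Parental HEK 293 cells stably expressing a modified CNG channel (no TSHR) report cAMP rise as membrane depolarization. Membrane potential dye with 100 uM RO 20-1724 was loaded for 60 min at room temperature, then compound added for 30 min; fluorescence read at 590 nm.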
# Tau fil binding: qHTS Assay for Tau Filament Binding; Microtubule-associated protein tau (Homo sapiens), P10636; recombinant tau filaments, thioflavin S fluorescence, 15 h; filaments grown with octadecylsulfate alongside compound; Potency, µM (titrated, usually from 57.1 µM), for the others: at the highest dose activity change, negative = inhibition; actives 2% (n = 71,000);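 also: % is scaled to controls: 0 for no effect and ±100 for the full control effect; actives lower thioflavin S fluorescence by blocking filaments or displacing dye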
# Target sequence (P10636 whole entry, looked up): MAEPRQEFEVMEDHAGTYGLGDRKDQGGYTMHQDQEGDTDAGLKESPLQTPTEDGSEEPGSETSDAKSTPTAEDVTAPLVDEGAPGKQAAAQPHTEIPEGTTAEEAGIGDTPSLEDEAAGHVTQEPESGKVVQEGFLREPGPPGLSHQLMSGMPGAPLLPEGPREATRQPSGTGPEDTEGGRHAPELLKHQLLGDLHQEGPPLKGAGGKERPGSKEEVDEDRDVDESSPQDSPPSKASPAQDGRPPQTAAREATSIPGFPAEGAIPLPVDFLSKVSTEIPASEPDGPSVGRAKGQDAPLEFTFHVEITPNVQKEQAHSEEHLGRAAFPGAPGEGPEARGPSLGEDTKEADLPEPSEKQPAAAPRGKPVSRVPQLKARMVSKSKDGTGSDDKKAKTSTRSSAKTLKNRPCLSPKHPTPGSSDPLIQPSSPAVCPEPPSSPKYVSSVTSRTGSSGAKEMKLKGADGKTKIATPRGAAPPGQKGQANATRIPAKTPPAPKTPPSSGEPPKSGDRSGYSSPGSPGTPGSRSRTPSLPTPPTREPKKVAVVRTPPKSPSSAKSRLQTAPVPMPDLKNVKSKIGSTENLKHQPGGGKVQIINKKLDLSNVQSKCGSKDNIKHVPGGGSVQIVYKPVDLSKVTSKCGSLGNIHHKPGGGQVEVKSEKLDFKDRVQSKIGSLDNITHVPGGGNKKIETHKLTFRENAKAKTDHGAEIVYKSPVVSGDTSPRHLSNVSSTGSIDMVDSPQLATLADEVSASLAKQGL
#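 His-tagged recombinant human tau (exons 2, 3 and 10 included), 1 uM, was induced to fibrillize by 30 uM sodium octadecylsulfate with compound present. After 15 h at 37 C, thioflavine S fluorescence (ex 450, em 510 nm) was read.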
# TSHR ag: qHTS Assay for Agonists of the Thyroid Stimulating Hormone Receptor; Thyrotropin receptor (Homo sapiens), P16473; HEK293-CNG-TSHR cells (CNG channel as cAMP sensor), membrane potential dye, cAMP; Potency, µM (highest dose often 57.1 µM), without a hit: top-dose activation, hits mostly activators; actives 0.48% (n = 73,000); AID 926, 2007; active = well fitted activation curve with a large enough effect in the main read-out, with a control signal flat, not every such curve was filed as active; inconclusive = small, poorly fitted or top-dose-only effect, or a change in a side signal; inactive = no such curve, though single readings can be large or run the other way; % of control where 0% means no effect;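 also: the control signal comes from parental cells without the receptor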
#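 HEK 293 cells stably expressing TSHR and a cAMP-gated CNG channel; parental CNG-only cells as counterscreen. Cells preloaded 60 min with membrane potential dye plus 100 uM RO 20-1724, then compound 30 min; fluorescence read at 590 nm.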
# Starred values were filed as active, the others as inactive; i = inactive; ? = inconclusive; nt = no result given; [ ] = dose if it differs, or a comment. Rows were chosen to be rich in hits. Some 7.8% of all compounds tested hit in one or more screens of this group. Unless noted, calls follow the shape of the dose curve; as a rule, active = well fitted curve in the direction sought with a large enough effect; inconclusive = small, poorly fitted or top-dose-only effect, or another doubt; inactive = no such curve, though single readings can be large; an effect the other way counts as inactive or inconclusive. Potency is read from the fitted curve at half-maximal effect.
SMILES,FLuc inh,ALOX15 inhib,Bst PK mod,HEK293 cAMP ctrl,Tau fil binding,TSHR ag
COc1ccc(C2=Nn3c(nnc3-c3ccccn3)SC2)cc1OC,0%[25.5 µM],nt,>26,nt,nt,nt
Cn1c(SCC(=O)NC2CCCC2)nnc1-c1ccc(S(=O)(=O)N2CCOCC2)cc1,0%,6%,>57,25µM*,-6%,?
CCCCNc1cc(C)nc(NCc2ccccc2)n1,-2%,-8%,>57,6.3µM*,39%,?
Cc1ccc(S(=O)(=O)N(CC(=O)O)c2cccc(Cl)c2)cc1,nt,5%,nt,14%,nt,18%
CCOc1cc(NC(=O)c2ccco2)c(OCC)cc1NC(=O)COc1ccccc1C,1%,0%,>57,1%,5%,-9%
CC(C)[C@@H](CC(=O)N[C@@H]1CCCC[C@H]1C(=O)N[C@H](CC(=O)N[C@@H](CCC(=O)O)CC(=O)O)Cc1ccccc1)NC(=O)C[C@H](Cc1ccccc1)NC(=O)[C@@H]1CNCC[C@H]1N,nt,nt,nt,?,5%,?
CCSCCCC(=O)O,3%[11.4 µM],-3%[11.4 µM],nt,?,6%[11.4 µM],?
c1ccc2c(c1)NC1(CCCCC1)n1c-2nc2ccccc21,13µM*,3%,i,2%,2%,nt
O=C(Cc1cccs1)Nc1ccc(C(=O)O)cc1,2%,10%,>57,0%,-11%,-2%
Cc1nnc2c(-c3ccccc3)nc3ccccc3n12,1%,5%,nt,5%,17%,-2%
NCCCC(=O)N1c2ccccc2Sc2ccccc21,2%,5%,nt,1%,?,7%
Cc1ccc(C(=O)Nc2nc3ccccc3s2)s1,nt,-13%,nt,0%,nt,-2%
CN1CCN(c2nc(-c3ccc(N(C)C)cc3)nc3ccccc23)CC1,-2%[2.29 µM],2%,nt,-89%,13µM*,?
O=C(Nc1ccc2c(c1)OCCO2)c1ccccc1F,5µM*,-10%[11.4 µM],nt,26%[11.4 µM],?,13%[11.4 µM]
CC1(C)OC[C@@H]2O[C@H](n3cnc4c(N)nc(Cl)nc43)[C@@H](OS(C)(=O)=O)[C@@H]2O1,4%[11.4 µM],4%[11.4 µM],nt,-3%[11.4 µM],1%[11.4 µM],0%[11.4 µM]
COC(=O)N1CCC2(CCN(Cc3cc(C(F)(F)F)cc(C(F)(F)F)c3)CC2)CC1,1%[11.4 µM],3%,nt,?,-15%,?
CC(=O)N1CCC2(CCN(Cc3cc(C(F)(F)F)cc(C(F)(F)F)c3)CC2)CC1,0%[11.4 µM],-5%,nt,-11%,2%,-3%
CCN(CC)CCn1c(-c2ccccc2)nc2c(NC3CCCCC3)nc(C)nc21,nt,?,nt,?,122%,?
c1ccc2c(CN3CCN(Cc4c[nH]c5ccccc45)CC3)c[nH]c2c1,3%[11.4 µM],9%[11.4 µM],nt,-4%[11.4 µM],-8%[11.4 µM],0%[11.4 µM]
CO[C@H]1COC(=O)C/C=C\[C@H](C)COC(=O)[C@@H](C)NC(=O)C/C=C\[C@@H]1C,0%[11.4 µM],10%[11.4 µM],nt,-6%[11.4 µM],nt,-2%[11.4 µM]
CCc1c(O)nc(SCC(=O)Nc2ccc3c(c2)CCC3)[nH]c1=O,-3%,8%,>57,25µM*,-5%,?
COc1cccc(-c2cc(C(=O)Nc3cccc(O)c3)no2)c1,3.2µM*,-15%,5.6*,27%,48%,17%
N[C@@H](C(=O)O)[C@@H]1C[C@H]1C(=O)O,2%,nt,nt,6%,8%,7%
COc1ccc(C2C(=O)N(C3CCCCC3)CC(=O)N2Cc2ccc3c(c2)OCO3)cc1 (stereo not drawn),4%,-6%,>57,18%,-2%,26%
O=C1CN(C(=O)COC(=O)CCC(=O)c2ccc3c(c2)OCCO3)c2ccccc2N1,20µM*,-1%,nt,24%,13%,-2%
SMILES,FLuc inh,ALOX15 inhib,Bst PK mod,HEK293 cAMP ctrl,Tau fil binding,TSHR ag
c1ccc(-c2noc(CSc3nnnn3-c3ccccc3)n2)cc1,2%,-2%,nt,?,10%,?
O=C(O)c1cc2c(cc1S(=O)(=O)O)[C@H]1[C@@H]([C@H]3[C@H]2[C@@]2(Cl)C(Cl)=C(Cl)[C@]3(Cl)C2(Cl)Cl)[C@]2(Cl)C(Cl)=C(Cl)[C@@]1(Cl)C2(Cl)Cl,1%[11.4 µM],5µM*,nt,9%[11.4 µM],36%[11.4 µM],2%[11.4 µM]
Cc1cc(C)n2nc(NCc3cccc(Br)c3)nc2n1,-2%,9%,?,1%,11%,1µM*
O=C(c1ccc(=O)oc1)N1CCCc2ccccc21,-5%,?,>57,13%,?,nt
N=c1c(C(=O)NCc2ccccc2)cc2c(=O)n3ccccc3nc2n1CCCN1CCOCC1,0%,?,>57,15%,?,-18%
O=C(c1cccs1)N(CC1CCCO1)c1nc(-c2ccccc2)cs1 (stereo not drawn),3%,-6%,>57,16µM*,6%,?
COc1ccc(N2CCN(C(=O)C(Cc3ccccc3)n3cccc3)CC2)cc1 (stereo not drawn),-1%,25µM*,nt,8%,13µM*,-3%
CCc1cc(Br)ccc1N1C(=O)C2CC=CCC2C1=O (stereo not drawn),-2%,-2%[11.4 µM],nt,7%[11.4 µM],1%[11.4 µM],2.5µM*
C=CCN1C(=O)CS/C1=C(\C#N)S(=O)(=O)c1ccc(C)cc1,0%,-18%,>57,-10%,16µM*,-10%
CC(=O)O[C@@]1(C(C)=O)CCC2C3C=C(Cl)C4=CC(=O)CC[C@]4(C)C3CC[C@]21C (stereo partly drawn),nt,0%,nt,nt,nt,nt
Cc1ccc(N(CC(=O)NCc2ccc3c(c2)OCO3)S(=O)(=O)c2c(C)noc2C)cc1,1%,1%,nt,?,198%,?
CN(C(=O)c1ccco1)c1nnc(C23CC4CC(CC(C4)C2)C3)s1,20µM*,?,nt,17%,14%,25%
CCNC(=O)c1cc2c(=O)n3cccc(C)c3nc2n(Cc2ccc(C)cc2)c1=N,1%,-5%,>57,-80%,1.6µM*,?
COC(=O)CSc1nc2ccccc2o1,2%,8%,>57,13%,1%,5%
Cn1c(CN2CCCCC2)nc2cc(NC(=O)c3cccs3)ccc21,-14%,13%,>57,11%,4%,12%
O=C(O)c1ccccc1OP(=O)(O)O,-2%[25.5 µM],-13%,nt,-2%[25.6 µM],5%[25.6 µM],-1%[25.6 µM]
CC(C)Nc1ncnc2c1cnn2-c1ccccc1,7.9µM*,4%,nt,?,3%,?
Cc1cc(NCCCn2ccnc2)n2ncc(-c3ccccc3)c2n1,1.6µM*,17%,2*,-21%,-18%,-1%[11.4 µM]
COc1cccc(OCc2nnc(SCC(=O)OC3CCCCC3)n2C)c1,1%,-1%,>57,16µM*,-4%,?
O=C(c1ccncc1)N1CCC[C@@]2(CCN(c3cccc(-c4ccccc4)c3)C2)C1,0%[11.4 µM],?,nt,14%,1%,21%
